Compound activity: PubChem BioAssay, The Scripps Research Institute Molecular Screening Center
An excerpt weighted towards active compounds, which were near 4.8% of everything screened.
SMARCA2 activ: SMARCA2 (BRM) function activators, primary screen, cell-based, luminescence, high throughput. hit rate 1% among 370,000. MG213 cells, MMTV-luciferase reporter, dexamethasone, overnight. AID 652017, 2013. activation, % at 9.1 µM; in the data active = activation above about 7.8%;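 also: 0% = vehicle wells and 100% = reference activator wells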
ssDAF-12 act: S. stercoralis DAF-12 nuclear receptor activators, primary screen, cell-based, luminescence, HEK293, GRIP1 co-expression, lit1-tk-luc. Nuclear hormone receptor DAF-12 (Strongyloides stercoralis). HEK293 ssDAF-12/GRIP1 lit1-tk-luc reporter; % of 3 µM dafachronic acid response. activation, % at 6.8 µM. hit rate 1% among 370,000. AID 652126, 2013;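 active = activation above the mean over all tested compounds plus 3 SD, cut at about 0.9% in these data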;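 also: 0% = DMSO-only wells and 100% = 3 µM delta7-dafachronic acid wells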
hgDAF12 agonist: H. glycines DAF-12 receptor agonists, primary screen, cell-based, luminescence, HEK293, GAL4 fusion, UAS-luciferase; activation, % at 6.8 µM; hit rate 1.8% among 370,000; HEK293 GAL4-hgDAF12 UAS-luciferase reporter, agonist luminescence; normalized to butyrate control;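 active = activation above a cutoff set at the mean of all screened compounds plus 3 SD, cut at about 10% in these data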;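 also: 0% = DMSO wells and 100% = sodium butyrate wells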
DAX1 inh-1: DAX1 (NR0B1) inhibitors, primary screen, cell-based, HEK293, Gal4-DAX1, luciferase luminescence; Nuclear receptor subfamily 0 group B member 1 (Homo sapiens), P51843; HEK293 Gal4-DAX1 luciferase reporter; inhibition, % at 6.75 µM; hit rate 0.99% among 340,000; AID 504766, 2011;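 active = inhibition above the mean over all tested compounds plus 3 SD, cut at about 4.2% in these data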;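 also: 0% = DAX1-transfected cells with DMSO and 100% = empty-vector control cells with DMSO; inhibition shows as a rise in luminescence from relieved DAX1 repression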
Target sequence (P51843 207-470 limits assumed): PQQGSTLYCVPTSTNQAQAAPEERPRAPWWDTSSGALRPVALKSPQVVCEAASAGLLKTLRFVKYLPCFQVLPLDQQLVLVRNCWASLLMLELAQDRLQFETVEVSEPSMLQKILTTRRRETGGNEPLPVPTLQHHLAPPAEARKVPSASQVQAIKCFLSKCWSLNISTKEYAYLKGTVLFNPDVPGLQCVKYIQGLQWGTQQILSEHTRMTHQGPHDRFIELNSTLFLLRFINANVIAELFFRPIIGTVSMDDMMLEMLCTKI
DAX1 inh-2: DAX1 (NR0B1) inhibitors on StAR promoter, primary screen, cell-based, luminescence, SF-1 (NR5A1), full-length DAX-1; HEK293T StAR-luciferase reporter, SF-1/DAX-1 repression relief; inhibition, % at 6.8 µM; hit rate 1.1% among 370,000;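 active = inhibition above the mean over all tested compounds plus 3 SD, cut at about 3.6% in these data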;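 also: 0% = DAX-1 cells with DMSO and 100% = cells lacking DAX-1 with DMSO; higher inhibition means more luminescence from relief of DAX-1 repression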
hcDAF-12 act: H. contortus DAF-12 nuclear receptor activators, primary screen, cell-based, luminescence, HEK293, lit1-tk-luc reporter; HEK293 hcDAF-12 lit1-tk-luc reporter; 0% DMSO, 100% Δ7-dafachronic acid; activation, % at 6.8 µM; hit rate 1.4% among 370,000;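 active = activation above the mean of all tested compounds plus 3 SD, cut at about 5.5% in these data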;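 also: 100% = response to 3 µM Δ7-dafachronic acid high control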
SMARCA2 act conf: SMARCA2 (BRM) function activators, confirmation, cell-based, luminescence, triplicate; hit rate 30% among 3,500; shares compounds with SMARCA2 activ; MG213 cells, MMTV-luciferase with dexamethasone, overnight; MG213 cells expressing E1A, Rb sequestered; DMSO wells 0%, reference activator 100%; activation, % at 9.1 µM; AID 652260, 2013;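 active = activation above its plate's cutoff, the mean activation of tested wells plus 3 SD, cut at about 7.9% in these data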
VP16 Luc act: GAL4-VP16 luciferase reporter activation, counter-screen for SMARCA2 (BRM) activator project, cell-based, pG5luc, luminescence, high throughput; shares compounds with SMARCA2 activ; HEK293 GAL4-VP16 pG5luc reporter; scaled: DMSO wells 0%, SAHA wells 100%; activation, % at 9.1 µM; hit rate 41% among 3,500;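 active = activation above the solvent-only control well mean plus 3 SD, averaged across control plates, cut at about 5.2% in these data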
* marks the source's active call; other numbers are inactive results.

Results for CCOc1ccc(Nc2nc(N)c([N+](=O)[O-])c(N3CCN(CC)CC3)n2)cc1 ?
SMARCA2 activ: 12*; ssDAF-12 act: -1; hgDAF12 agonist: -2; DAX1 inh-1: 1; DAX1 inh-2: 0; hcDAF-12 act: -1; SMARCA2 act conf: 1; VP16 Luc act: 2

Results for Cc1ccc(-c2ccc(CCC(=O)O)n2NC(N)=S)cc1 ?
SMARCA2 activ: 8.4*; ssDAF-12 act: -1; hgDAF12 agonist: -3; DAX1 inh-1: 0; DAX1 inh-2: 0; hcDAF-12 act: 0; SMARCA2 act conf: -1; VP16 Luc act: 1

Results for COc1ccc2c3c(cccc13)C(=O)N(O)C2=O ?
SMARCA2 activ: 9.0*; ssDAF-12 act: 0; hgDAF12 agonist: 8; DAX1 inh-1: 1; DAX1 inh-2: 1; hcDAF-12 act: 4; SMARCA2 act conf: 44*; VP16 Luc act: 1

How did Cc1ccc(Cn2cc(COC(=O)NCCc3c[nH]c4ccccc34)nn2)cc1 do in these assays?
SMARCA2 activ: -2; ssDAF-12 act: -1; hgDAF12 agonist: -6; DAX1 inh-2: 0; hcDAF-12 act: 0

Results for CC(C)=CC(=O)Nc1nnc(-c2ccccc2)s1 ?
SMARCA2 activ: 16*; ssDAF-12 act: 0; hgDAF12 agonist: 9; DAX1 inh-1: 3; DAX1 inh-2: 3; hcDAF-12 act: 2; SMARCA2 act conf: 5; VP16 Luc act: 7.8*

How did Cc1nn(C)c(C)c1NC(=S)Nc1ccc(S(=O)(=O)Nc2ncccn2)cc1 do in these assays?
SMARCA2 activ: -2; ssDAF-12 act: -1; hgDAF12 agonist: 2; DAX1 inh-1: 1; DAX1 inh-2: -1; hcDAF-12 act: 0

What do the screens show for `CCOc1ccc(NC(=O)CSc2nccn2C)cc1`?
SMARCA2 activ: 8.8*; ssDAF-12 act: -1; hgDAF12 agonist: 6; DAX1 inh-1: 1; DAX1 inh-2: 1; hcDAF-12 act: 2; SMARCA2 act conf: 6; VP16 Luc act: 4

Results for O=C(Cn1cncn1)N/N=C/c1cccc(Cl)c1 ?
SMARCA2 activ: 8.3*; ssDAF-12 act: -1; hgDAF12 agonist: -2; DAX1 inh-1: 2; DAX1 inh-2: 0; hcDAF-12 act: -2; SMARCA2 act conf: 1; VP16 Luc act: -1

Results for Cc1csc(CN(C)C(=O)c2cn(Cc3cccc4ccccc34)nn2)n1 ?
SMARCA2 activ: 4; ssDAF-12 act: -1; hgDAF12 agonist: 1; DAX1 inh-1: 0; DAX1 inh-2: -3; hcDAF-12 act: -1

How did O=C1NCCCC1C(=O)N/N=C/c1ccccc1 (centres undefined) do in these assays?
SMARCA2 activ: 8.8*; ssDAF-12 act: -1; hgDAF12 agonist: 1; DAX1 inh-1: 0; DAX1 inh-2: 1; hcDAF-12 act: 0; SMARCA2 act conf: 1; VP16 Luc act: 1

What do the screens show for `O=[N+]([O-])c1ccc(N/N=C/C=C/c2ccco2)cc1`?
SMARCA2 activ: 8.2*; ssDAF-12 act: -1; hgDAF12 agonist: 2; DAX1 inh-1: 2; DAX1 inh-2: 0; hcDAF-12 act: 0; SMARCA2 act conf: 3; VP16 Luc act: 6.5*

Results for CC(C)(O)[C@H]1Cc2cc3ccc(=O)oc3cc2O1 ?
SMARCA2 activ: 9.1*; ssDAF-12 act: -1; hgDAF12 agonist: 6; DAX1 inh-1: 1; DAX1 inh-2: 1; hcDAF-12 act: 0; SMARCA2 act conf: 11*; VP16 Luc act: 6.2*

What do the screens show for `COc1cc(C=NNC(=O)Cn2nc(C)cc2C)ccc1OC(=O)C1CC1`?
SMARCA2 activ: 1; ssDAF-12 act: -1; hgDAF12 agonist: 3; DAX1 inh-1: 2; DAX1 inh-2: 1; hcDAF-12 act: 0

Results for CC1CCc2c(sc(NC(=O)CSc3nnc(-c4ccccc4)o3)c2C#N)C1 (centres undefined) ?
SMARCA2 activ: 9.9*; ssDAF-12 act: -1; hgDAF12 agonist: 4; DAX1 inh-1: 0; DAX1 inh-2: 0; hcDAF-12 act: -1; SMARCA2 act conf: -3; VP16 Luc act: 1

How did O=C(N/N=C\c1cn[nH]c1-c1ccccc1)c1cccnc1 do in these assays?
SMARCA2 activ: 4; ssDAF-12 act: -1; hgDAF12 agonist: 1; DAX1 inh-1: 0; DAX1 inh-2: 1; hcDAF-12 act: 2

Results for COc1ccc2c(c1)CC/C(=C\c1ccc(C)o1)C2=O ?
SMARCA2 activ: 11*; ssDAF-12 act: -1; hgDAF12 agonist: 7; DAX1 inh-1: 4.9*; DAX1 inh-2: 2; hcDAF-12 act: 3; SMARCA2 act conf: 18*; VP16 Luc act: 14*

Results for COCCCNC(=O)C[C@H]1C[C@H](C(=O)N2CCOCC2)[C@@]2(CCC3CCCC3)c3[nH]c4ccc(Cl)cc4c3CCN2C1=O ?
SMARCA2 activ: 10*; ssDAF-12 act: -1; hgDAF12 agonist: 1; DAX1 inh-1: 1; DAX1 inh-2: 3; hcDAF-12 act: 1; SMARCA2 act conf: 2; VP16 Luc act: 1

Results for CCOC(=O)c1nnn(-c2nonc2N)c1CSc1nnc(N)s1 ?
SMARCA2 activ: 1; ssDAF-12 act: -1; hgDAF12 agonist: -2; DAX1 inh-1: 0; DAX1 inh-2: 0; hcDAF-12 act: -1

Results for CCN(CC)CCNC(=O)/C(=C/c1cn(CC)c2ccccc12)NC(=O)c1cc(OC)c(OC)c(OC)c1 ?
SMARCA2 activ: -3; ssDAF-12 act: -1; hgDAF12 agonist: -1; DAX1 inh-1: -1; DAX1 inh-2: 0; hcDAF-12 act: -1

What do the screens show for `S=C(NNc1ccnc2cc(Cl)ccc12)Nc1ccc(Cl)cc1Cl`?
SMARCA2 activ: -3; ssDAF-12 act: -2; hgDAF12 agonist: 0; DAX1 inh-1: 0; DAX1 inh-2: -1; hcDAF-12 act: -1

Results for CC(=O)CC[C@H]1CC[C@]2(CCCN(S(=O)(=O)c3ccccc3)C2)O1 ?
SMARCA2 activ: -3; ssDAF-12 act: -1; hgDAF12 agonist: 1; DAX1 inh-2: 0; hcDAF-12 act: -1
